Source: PubChem BioAssay
Mcl1-Bid inh – disrupts binding of human Mcl-1 to Bid peptide; Q07820; actives 0.97% (n = 220,000); inhibition, % at 21.7 µM; TR-FRET Mcl-1/Bid-Dy647 peptide binding, 1536-well;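 active means compounds that cut the binding signal by more than half at the single screening dose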;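 further: His-tagged Mcl-1 with europium anti-His antibody binding Bid BH3 peptide; 0% = Mcl-1 plus peptide wells and 100% = peptide-only wells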
Target sequence (Q07820 whole entry, looked up): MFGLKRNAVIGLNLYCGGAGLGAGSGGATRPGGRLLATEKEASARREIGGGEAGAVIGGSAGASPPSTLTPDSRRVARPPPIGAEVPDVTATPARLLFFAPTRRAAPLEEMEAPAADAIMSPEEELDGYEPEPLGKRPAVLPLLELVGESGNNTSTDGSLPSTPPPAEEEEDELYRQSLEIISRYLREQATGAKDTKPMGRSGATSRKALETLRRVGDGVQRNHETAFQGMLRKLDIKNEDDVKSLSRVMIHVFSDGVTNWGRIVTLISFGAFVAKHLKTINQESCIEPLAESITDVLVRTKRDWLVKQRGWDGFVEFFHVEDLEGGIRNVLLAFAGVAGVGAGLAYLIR
Mcl1-Noxa inh – disrupts binding of human Mcl-1 to Noxa peptide; inhibition, % at 21.7 µM; AID 1022; actives 1.5% (n = 220,000); Q07820; TR-FRET Mcl-1/Noxa peptide binding, 2 h;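 active means compounds that cut the protein-peptide binding signal by more than 50% relative to plate controls in a single-dose test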;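 further: His-tagged Mcl-1 with rhodamine Noxa BH3 peptide and terbium anti-His antibody; 0% = Mcl-1 plus Noxa peptide wells and 100% = peptide-only wells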
BCLXL inh – Bcl-xL (human) inhibition; Q07817; actives 0.7% (n = 320,000); GST-Bcl-xL / FITC-Bim BH3 peptide fluorescence polarization; inhibition, % at 10.9 µM;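 active means inhibition above the mean of all tested compounds plus 3 SD, cutoff set per campaign, cut at about 30% in these data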;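 further: 0% = DMSO wells and 100% = unlabeled Bim-BH3 peptide competitor; inhibitors lower millipolarization by displacing the labeled peptide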
Target sequence (Q07817 whole entry, looked up): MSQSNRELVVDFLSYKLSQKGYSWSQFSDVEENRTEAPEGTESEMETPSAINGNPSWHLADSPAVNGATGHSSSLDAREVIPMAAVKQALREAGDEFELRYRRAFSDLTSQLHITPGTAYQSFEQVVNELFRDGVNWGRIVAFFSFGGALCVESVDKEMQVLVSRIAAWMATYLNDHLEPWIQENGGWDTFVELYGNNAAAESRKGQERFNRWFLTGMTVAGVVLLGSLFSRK
Mcl-1 Bim block – human Bim-Mcl-1 interaction inhibition; inhibition, % at 10 µM; Q07820; Bead-based flow cytometry, Bim peptide-Mcl-1 binding; actives 0.1% (n = 190,000); in the data active means inhibition above about 40%;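 further: 0% = no compound tracer wells and 100% = peptide blocker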
GLD-1 RNA inh – GLD-1-TGE RNA interaction inhibition (C. elegans); Q17339; purified GLD-1 + fluorescein TGE RNA, fluorescence polarization; inhibition, % at 5.96 µM; actives 0.44% (n = 320,000); AID 2280;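 active means percent inhibition above a per-plate cutoff, the plate mean of test compounds plus 3 SD, cut at about 30% in these data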;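 further: 0% = DMSO wells with GLD-1 and probe and 100% = wells lacking GLD-1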
MCL1-BIM inh – MCL1-BIM-BH3 interaction inhibition (human); actives 0.68% (n = 320,000); inhibition, % at 10.9 µM; Q07820; GST-MCL1 / FITC-Bim-BH3 fluorescence polarization; AID 2057;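 active means inhibition above the mean inhibition of all tested compounds plus 3 SD, set per campaign, cut at about 40% in these data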;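 further: 0% = DMSO wells and 100% = unlabeled Bim-BH3 peptide control; higher means more loss of mP so more displacement of Bim peptide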
An asterisk follows results filed as active; . = no result shown. Rows were chosen to be rich in hits. Some 2.3% of all compounds tested hit in one or more screens of this group.

SMILES	Mcl1-Bid inh	Mcl1-Noxa inh	BCLXL inh	Mcl-1 Bim block	GLD-1 RNA inh	MCL1-BIM inh
Cc1ccc(NC(=O)N2CCC(NC(=O)c3cccc(C)c3)CC2)cc1	.	.	-2	.	4	-6
C=CCN1C(=O)C2(OCCCO2)c2cc(Cl)ccc21	.	.	2	.	4	8
CCCOc1ccc(Cn2c(C)nc([N+](=O)[O-])c2SCC(O)COC)cc1[N+](=O)[O-] (stereo unspecified)	-4	16	4	2	4	0
O=C(Cn1cnc2ccccc2c1=O)NNC(=O)c1cccc([N+](=O)[O-])c1	.	.	1	.	0	-1
S=c1nccc(-c2ccc(Cl)cc2)[nH]1	-74	9	10	.	-5	3
Cc1cccc(Cn2c(N3CCc4ccccc4C3)nc3c2c(=O)[nH]c(=O)n3C)c1	1	63*	0	1	6	0
N=C1/C(=C\c2coc3ccccc3c2=O)C(=O)N=C2SC(c3ccncc3)=NN12	-159	61*	-28	.	-84	-38
NCCCC[C@H]1CN=C(N)N1CCC12CC3CC(CC(C3)C1)C2	18	10	7	.	-3	3
O=c1cc2c(=O)oc3cc(O)c(O)oc3c2c(O)c1O	-158	89*	.	.	.	.
N=C(N)c1ccc(/C=C/c2ccc(C(=N)N)cc2O)cc1	-92	66*	1	.	-38	3
Cc1ccc(C(=O)Nc2scc(-c3ccccc3)c2C(=O)O)o1	-28	5	8	0	0	13
O=C(/C=C/c1ccccc1)N(Cc1cccc(Cl)c1)C1CCS(=O)(=O)C1 (stereo unspecified)	-41	-18	5	.	5	-4
Cc1cc2nc3ccc(=[N+](C)C)cc-3sc2cc1N	-76	51*	.	.	.	.
NC(=S)N/N=C/c1ccc(C(F)(F)F)cc1	-99	14	5	0	2	11
Cc1ccc(S(=O)(=O)NN2C(=O)/C(=C/c3ccccn3)SC2=S)cc1	-48	5	17	0	0	13
CCOc1ccc(NC(c2ccccn2)c2oc(CO)cc(=O)c2O)cc1 (stereo unspecified)	-73	63*	23	-4	24	28
CCN(CC)c1ccc(NC(=O)c2ccccc2OCC(=O)OC)cc1	-18	81*	8	-3	7	5
O=C(CSc1nnc(NC(=O)c2ccccc2F)s1)NCc1ccc(F)cc1	.	.	1	.	-1	-2
COc1cccc(CN(C(=O)/C=C/c2ccc(Cl)cc2)C2CCS(=O)(=O)C2)c1 (stereo unspecified)	84*	37	8	1	-4	7
Cc1c(Cl)c(C(F)(F)F)nn1CC(=O)NN	-4	2	4	2	7	13
C=CC1=C2C=C(C3CC3)N(C3CC3)C=C2C(=O)C(C)(OC(=O)c2ccco2)C1=O (stereo unspecified)	.	.	31*	.	16	28
O=C1CC(Nc2ccc(N3CCOCC3)cc2)C(=O)N1c1cccc(C(F)(F)F)c1 (stereo unspecified)	53*	47	7	-4	0	33
CC(NC(=O)CCn1ccc2cc(S(=O)(=O)N3CCCC3)ccc21)c1ccccc1 (stereo unspecified)	.	.	1	.	-4	4
CN(C)c1ccc(N=c2sc3ccccc3n2C)cc1	33	101*	1	1	-3	30
COc1ccc([N+](=O)[O-])cc1NC(=O)CCN1CCN(c2ccccc2)CC1	-24	-1	4	-2	7	-5
SMILES	Mcl1-Bid inh	Mcl1-Noxa inh	BCLXL inh	Mcl-1 Bim block	GLD-1 RNA inh	MCL1-BIM inh
O=C(Nc1ccc(Br)cc1)c1cccnc1N1CCCCC1	-8	0	12	0	2	10
O=C(COCC(=O)NCc1ccccc1)NCc1ccccc1	-19	4	0	49*	5	-2
COc1ccc(/C=C/C(=O)OCC(=O)Nc2ccc(N3CCOCC3)cc2)cc1	-1	-3	5	0	-2	1
COc1ccc2cc3c(N)nn(C(=O)Cc4ccc(Cl)cc4)c3nc2c1	66*	25	4	0	0	5
CC(=O)N=Cc1c(C)c(C#N)c(=O)n(C)c1O	-49	28	21	-1	5	15
Cc1ccc(-n2c(C)cc(/C=C3\SC(=O)NC3=O)c2C)cc1	.	.	1	.	-3	-4
COc1ccc(Cl)cc1C(=O)NCCS(=O)(=O)N1CCN(c2ccccc2F)CC1	.	.	7	.	-7	4
COc1ccc(N2CCN(CC(=O)Nc3sccc3C#N)CC2)cc1	-50	24	9	-2	1	10
CC(/C=C/c1ccco1)=N\NC(=O)c1cc(C)[nH]n1	-5	78*	17	-3	4	18
CC1=CC(c2ccccc2)n2nc(NC(=O)CCC(=O)O)nc2N1 (stereo unspecified)	-8	4	2	.	7	0
CC1CCCN(C(=O)c2ccc(S(=O)(=O)Nc3ccccc3Cl)cc2)C1 (stereo unspecified)	.	.	36*	.	1	1
CC(/C=C/c1ccco1)=N/NC(=O)Cc1cccs1	5	87*	14	-5	4	21
O=C(CSc1nc2ccsc2c(=O)n1Cc1ccc(C(=O)O)cc1)NCC1CCCO1 (stereo unspecified)	18	14	6	73*	9	4
C/C=C(/C)C(=O)O[C@@H]1Cc2c(ccc3ccc(=O)oc23)OC1(C)C	.	.	.	.	2	.
COc1cccc(/C=N/NC(=O)c2ccncc2)c1OC(=O)c1ccc(Br)cc1	.	.	34*	.	27	38
COc1cc(C)c(CNc2ccc(OC)c(OC)c2)cc1C	-11	30	36*	0	4	31
COc1ccc(NS(=O)(=O)c2ccc(N3CCCC3)c(NC(=S)Nc3cccc(S(=O)(=O)N(C)C)c3)c2)cc1	-17	62*	9	-8	-1	5
CC(C)Oc1ccc(C(=O)Nc2ccc(N(C)C)cc2)cc1	-32	78*	-10	3	1	6
Cc1ccc(NC(=O)CN2C(=O)S/C(=C/c3ccc(O)c([N+](=O)[O-])c3)C2=O)cc1C	21	73*	.	-3	.	.
Cc1ccc2nc(NC(=O)c3cc(-c4ccco4)nc4ccccc34)sc2c1	53*	42	2	0	2	1
COc1cc(CNc2ccc(N3CCCC3)cc2)ccc1OCc1ccccc1F	-106	57*	4	1	10	8
COc1ccccc1CCNC(=O)C1(C)CC1(Cl)Cl (stereo unspecified)	.	.	8	.	8	13
COC(=O)C1=C(C)N(Cc2cccnc2)C(=O)/C1=C\c1cccs1	14	41	7	-2	8	4
